Source: the supplement of paper PMC12819154, “High-throughput peptide-centric local stability assay extends protein–ligand identification to membrane proteins, tissues and bacteria” (Nature Structural & Molecular Biology, 2025)

Compound: Nc1ncnc2c1ncn2[C@@H]1O[C@H](COP(=O)(O)OP(=O)(O)OP(=O)(O)O)[C@@H](O)[C@H]1O [adenosine 5'-triphosphate]
Experiment: log2 fold change of tryptic peptide abundance, ligand vs vehicle (limited proteolysis) (log2 ratio); higher = more trypsin-susceptible (destabilized)
Settings: ligand concentration: 5 mM; sample: E. coli desalted lysate; replicate design: treated before aliquoting
Method: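 HT-PELSA: desalted E. coli K-12 BW25113 lysate (with 12 mM MgCl2) incubated with 5 mM ATP (pH 7) or water for 30 min at 25 C, then a 4 min trypsin pulse at 22 C. Peptides were quantified by DIA-MS (4 replicates). Value is the peptide log2 fold change (treated/control); negative = stabilized. Scale: negative = ligand-stabilized region.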
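Note: lysate desalted by size exclusion to strip endogenous ATP, peptide intensities built from DIA-NN precursor signals, and peptides missing any value discarded before comparison.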

Sequence of UniProt Q47147 (Q47147 whole entry): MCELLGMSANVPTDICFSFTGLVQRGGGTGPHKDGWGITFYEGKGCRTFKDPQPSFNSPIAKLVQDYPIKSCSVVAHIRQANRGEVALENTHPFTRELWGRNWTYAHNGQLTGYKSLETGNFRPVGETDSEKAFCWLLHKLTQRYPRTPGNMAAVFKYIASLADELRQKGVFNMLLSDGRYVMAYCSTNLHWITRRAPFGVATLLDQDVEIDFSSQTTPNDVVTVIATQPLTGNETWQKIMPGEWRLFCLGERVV
Sequence of UniProt P10346 (P10346 whole entry): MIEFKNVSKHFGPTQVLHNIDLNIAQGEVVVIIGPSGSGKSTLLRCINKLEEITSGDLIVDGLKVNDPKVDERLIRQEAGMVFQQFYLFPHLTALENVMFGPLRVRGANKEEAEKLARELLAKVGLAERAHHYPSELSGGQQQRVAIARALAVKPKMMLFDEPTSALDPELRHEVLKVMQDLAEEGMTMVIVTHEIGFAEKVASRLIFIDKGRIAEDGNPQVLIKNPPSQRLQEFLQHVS
Sequence of UniProt P37749 (P37749 whole entry): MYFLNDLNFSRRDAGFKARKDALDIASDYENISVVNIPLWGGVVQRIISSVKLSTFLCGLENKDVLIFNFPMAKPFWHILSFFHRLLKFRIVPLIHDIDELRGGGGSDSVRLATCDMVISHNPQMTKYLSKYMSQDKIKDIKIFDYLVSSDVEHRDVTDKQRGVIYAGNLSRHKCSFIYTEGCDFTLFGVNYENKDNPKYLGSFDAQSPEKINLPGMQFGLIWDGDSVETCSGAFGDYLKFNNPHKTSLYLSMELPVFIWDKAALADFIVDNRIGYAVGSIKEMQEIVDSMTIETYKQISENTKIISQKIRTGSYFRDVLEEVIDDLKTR
Sequence of UniProt P39410 (P39410 whole entry): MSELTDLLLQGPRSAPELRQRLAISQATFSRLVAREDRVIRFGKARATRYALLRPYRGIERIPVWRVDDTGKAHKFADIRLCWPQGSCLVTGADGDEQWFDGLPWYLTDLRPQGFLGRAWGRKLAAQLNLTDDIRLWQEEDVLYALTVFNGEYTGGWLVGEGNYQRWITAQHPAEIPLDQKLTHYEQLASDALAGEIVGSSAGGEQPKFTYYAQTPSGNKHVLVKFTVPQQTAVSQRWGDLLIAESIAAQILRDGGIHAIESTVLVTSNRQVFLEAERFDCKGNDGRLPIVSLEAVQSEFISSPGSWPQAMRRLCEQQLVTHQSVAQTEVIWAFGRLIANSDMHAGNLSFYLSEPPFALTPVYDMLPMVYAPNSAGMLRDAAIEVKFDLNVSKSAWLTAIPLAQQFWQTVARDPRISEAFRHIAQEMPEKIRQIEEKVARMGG
Sequence of UniProt P36566 (P36566 whole entry): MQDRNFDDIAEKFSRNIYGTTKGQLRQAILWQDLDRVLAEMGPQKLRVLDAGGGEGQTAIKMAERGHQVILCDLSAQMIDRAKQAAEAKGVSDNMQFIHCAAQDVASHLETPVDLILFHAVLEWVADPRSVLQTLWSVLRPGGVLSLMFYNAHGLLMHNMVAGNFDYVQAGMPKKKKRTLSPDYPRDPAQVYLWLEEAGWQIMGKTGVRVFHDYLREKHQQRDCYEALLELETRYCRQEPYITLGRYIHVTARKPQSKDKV
Sequence of UniProt P75957 (P75957 whole entry): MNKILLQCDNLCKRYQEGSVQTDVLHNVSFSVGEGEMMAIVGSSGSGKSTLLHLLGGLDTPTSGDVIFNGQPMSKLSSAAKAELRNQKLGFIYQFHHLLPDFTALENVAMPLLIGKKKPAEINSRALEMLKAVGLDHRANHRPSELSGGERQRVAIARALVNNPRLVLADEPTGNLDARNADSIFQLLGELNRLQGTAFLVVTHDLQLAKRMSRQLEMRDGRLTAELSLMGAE
Sequence of UniProt P37689 (P37689 whole entry): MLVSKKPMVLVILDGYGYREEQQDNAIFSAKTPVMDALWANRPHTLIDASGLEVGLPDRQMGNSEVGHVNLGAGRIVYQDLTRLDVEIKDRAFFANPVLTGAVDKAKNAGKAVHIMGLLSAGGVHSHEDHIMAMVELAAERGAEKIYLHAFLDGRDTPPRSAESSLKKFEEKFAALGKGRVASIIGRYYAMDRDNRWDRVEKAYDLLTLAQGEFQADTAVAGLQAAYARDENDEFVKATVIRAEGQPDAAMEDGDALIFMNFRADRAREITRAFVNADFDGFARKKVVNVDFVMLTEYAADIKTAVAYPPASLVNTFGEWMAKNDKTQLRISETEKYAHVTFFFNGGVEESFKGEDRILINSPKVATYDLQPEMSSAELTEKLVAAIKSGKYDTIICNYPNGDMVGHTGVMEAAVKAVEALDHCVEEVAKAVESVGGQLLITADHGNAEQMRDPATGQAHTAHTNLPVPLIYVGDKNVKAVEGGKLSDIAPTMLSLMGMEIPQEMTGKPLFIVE
Sequence of UniProt P06720 (P06720 whole entry): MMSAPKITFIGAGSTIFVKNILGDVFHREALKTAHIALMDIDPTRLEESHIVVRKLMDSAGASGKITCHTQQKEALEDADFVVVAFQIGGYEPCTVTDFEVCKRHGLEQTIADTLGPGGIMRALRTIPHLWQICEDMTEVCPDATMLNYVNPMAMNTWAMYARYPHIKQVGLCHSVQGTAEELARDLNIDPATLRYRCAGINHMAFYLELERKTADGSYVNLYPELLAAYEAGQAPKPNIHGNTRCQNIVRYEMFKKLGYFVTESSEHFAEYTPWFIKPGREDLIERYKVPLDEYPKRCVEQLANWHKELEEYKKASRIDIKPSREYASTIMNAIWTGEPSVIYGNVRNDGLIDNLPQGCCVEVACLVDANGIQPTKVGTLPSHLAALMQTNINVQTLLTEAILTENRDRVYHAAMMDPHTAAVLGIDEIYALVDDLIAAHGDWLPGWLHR

For “UniProt P06720 (peptide sequence: CVEQLANWHKELEEYKK, peptide start residue: 299)”, which log2 fold change is on record?
Its log2 fold change is -1.1.

For “UniProt P37689 (peptide sequence: LVAAIKSGK, peptide start residue: 383)”, which log2 fold change is on record?
The log2 fold change was -2.15.

How did the log2 fold change turn out when “UniProt P36566 (peptide sequence: TLSPDYPR, peptide start residue: 179)” was run?
The log2 fold change was -1.28.

With “UniProt P75957 (peptide sequence: KKPAEINSR, peptide start residue: 117)” as the target, how does the log2 fold change read?
The log2 fold change was -1.5.

With “UniProt P37749 (peptide sequence: YMSQDKIK, peptide start residue: 132)” as the target, how does the log2 fold change read?
Its log2 fold change is -0.295.

“UniProt Q47147 (peptide sequence: QANRGEVALENTHPFTR, peptide start residue: 80)” was tested. Which log2 fold change did it give?
Its log2 fold change is 0.755.

How did the log2 fold change turn out when “UniProt P39410 (peptide sequence: HIAQEMPEKIR, peptide start residue: 422)” was run?
The log2 fold change was -1.96.

For “UniProt P10346 (peptide sequence: IAEDGNPQVLIKNPPSQR, peptide start residue: 214)”, which log2 fold change is on record?
Its log2 fold change is 0.654.
